Experimental findings from PubChem BioAssay (Tox21) are described below.

Molecules are shown by their SMILES. Records with an inconclusive call do not appear. A call without a number means that no potency is given here. Activity calls are given as the source filed them. The call rests on the fitted dose curve; in most records, active means well fitted cell-killing curve with a large enough effect in the repeat runs; inconclusive means weak or mixed curves, or effect the other way; inactive means flat fitted curve, though single readings scatter.

The assay is described as follows: qHTS RealTime-Glo MT Cell Viability Assay in HEK293 cells - 0 hour (AID 1224880). Further: top concentration of the series differs between compounds; nearly all actives have a fitted effect of over 45% in size. Particulars: RealTime-Glo luminescence; series mostly up to 76.8 µM. From the text: U.S. Tox21 Program National Center for Advancing Translational Sciences [NCATS] NIH Chemical Genomics Center [NCGC] U.S. Environmental Protection Agency [EPA] National Institutes of Environmental Health Sciences [NIEHS] National Toxicology Program [NTP] U.S. Food and Drug Administration [FDA] Tox21 Assay Overview: Measure of cell viability is critical in the cell-base assay. Analysis of cell viability is necessary for the characterization of cell responses to cytotoxic drugs and environmental stress. A RealTime-Glo MT Cell Viability Assay to monitor cell viability in real time of continues cell culture during 40 hours of compound treatment was used to screen Tox21 10K library compounds in Hek293 cells. The RealTime-Glo MT Cell Viability Assay is a nonlytic, homogeneous, bioluminescent method to measure cell viability in real time using a simple, plate-based method. The assay involves adding NanoLuc luciferase and a cell-permeant prosubstrate to cells in culture. Viable cells reduce the proprietary prosubstrate to generate a substrate for NanoLuc luciferase. This substrate diffuses from cells into the surrounding culture medium, where it is rapidly used by the NanoLuc Enzyme to produce a luminescent signal. The signal correlates with the number of viable cells, making the assay well suited for cytotoxicity studies.
Tox21 Assay Protocol Summary: The mixture of Hek293 cell suspension and reagents were dispensed at 600cells/6 ul/well in 1536-well tissue culture treated black solid bottom plates using a Multidrop dispenser. After the assay plates were incubated at a 37 C/5% CO2 incubator for 5 hours, 23 nL of compounds dissolved in DMSO, positive and negative controls was transferred to the assay plate by a pintool work station. The plates were incubated at 37 C for 40 hours. The luminescence intensity were measured at 0h, 8h, 16h, 24h, 32h and 40h time points using ViewLux plate reader during compound treatment.
On to `COCCOCC(OC)OC`, for which the Potency result is “inactive”.

As for `NC(CCC(=O)O)C(=O)O` (stereo not given), the Potency result was “inactive”.

As to `C=C(C)C(=O)OCC(O)CO` (stereo not given), the Potency entry was “inactive”.

Consider `C=CC(C)(CCC=C(C)C)OC(=O)CC` (stereo not given), for which the Potency entry was “inactive”.

For the molecule `Nc1c2c(nc3c1CCC3)CCCC2`, the Potency entry was “inactive”.

Turning to `CCCCCCCCCCOc1cc2c(=O)c(C(=O)OCC)c[nH]c2cc1OCC`, the activity change, negative = cytotoxicity was -0.96% [at 6.97 µM] (inactive).

On to `CCNS(=O)(=O)c1ccc(C)cc1`, for which the Potency result was “inactive”.

With `C[N+](C)(C)CCCCCCCCCC[N+](C)(C)C`, the Potency entry was “inactive”.

Consider `CC1(C)[C@@H]2CC[C@@]1(C)[C@H](O)C2`, for which the Potency entry was “inactive”.

As to `O=C1c2ccccc2C(=O)c2cc(O)ccc21`, the Potency entry was “inactive”.

With `COc1ccnc(CS(=O)c2nc3cc(OC(F)F)ccc3[nH]2)c1OC` (stereo not given), the Potency result is “inactive”.

Regarding `CCOC(=O)OC(C)OC1=C(C(=O)Nc2ccccn2)N(C)S(=O)(=O)c2ccccc21` (stereo not given), the Potency entry is “inactive”.

On to `OCCCCCO`, for which the Potency entry is “inactive”.

For `CC(C)(C)OC(=O)c1cccc(N)c1`, the Potency entry is “inactive”.

On to `CC[N+](CC)(CC(=O)Nc1c(C)cccc1C)Cc1ccccc1` (tested in a mixture with another compound), for which the Potency result is “inactive”.

As for `CC(CC=O)CC(C)(C)C` (stereo not given), the Potency entry was “inactive”.

Regarding `Cc1ccc(C(=O)Nc2ccc(S(=O)(=O)O)c3cc(S(=O)(=O)O)cc(S(=O)(=O)O)c23)cc1NC(=O)c1cccc(NC(=O)Nc2cccc(C(=O)Nc3cc(C(=O)Nc4ccc(S(=O)(=O)O)c5cc(S(=O)(=O)O)cc(S(=O)(=O)O)c45)ccc3C)c2)c1`, the Potency entry is “inactive”.

In the case of `CC(=O)OCC(=O)[C@@]1(O)[C@H](C)C[C@H]2[C@@H]3CCC4=CC(=O)C=C[C@]4(C)[C@@]3(F)[C@@H](O)C[C@@]21C`, the Potency entry is “inactive”.

In the case of `O=C1CCCCCCCCCCCCCCO1`, the Potency result is “inactive”.

Consider `CC1=C(C/C=C(\C)CCC[C@H](C)CCC[C@H](C)CCCC(C)C)C(=O)c2ccccc2C1=O`, for which the Potency entry was “inactive”.

Regarding `NC(N)=NCCN1CCCCCCC1`, the activity change, negative = cytotoxicity is -7.81% [at 0.29 µM] (inactive).

For the molecule `CC(C)(C)C(=O)c1ccccc1`, the Potency result was “inactive”.

For the molecule `C=CCOCC(O)CO` (stereo not given), the Potency entry was “inactive”.

Take `C=CCCCCCCCCC(=O)OCC`: the Potency result is “inactive”.

As for `CC(C)(C#N)Nc1nc(Cl)nc(NC2CC2)n1`, the Potency entry is “inactive”.

For the molecule `CCCCOC(=O)CCC(C)=O`, the Potency entry is “inactive”.

In the case of `c1ccc(CCc2ccccc2)cc1`, the Potency entry is “inactive”.

On to `CCOC(=O)COC(=O)c1ccccc1C(=O)OCC`, for which the Potency entry is “inactive”.

Regarding `CC(=O)NC(=O)c1ccccc1O`, the Potency result is “inactive”.

In the case of `C[C@@H]1CCC[C@H](C)N1`, the Potency result was “inactive”.

As for `NCCCC[C@H](N[C@@H](CCc1ccccc1)C(=O)O)C(=O)N1CCC[C@H]1C(=O)O`, the Potency result was “inactive”.

For `Nc1ccccn1`, the Potency entry is “inactive”.

`[O-][n+]1cccc(CO)c1`: the Potency entry was “inactive”.

Consider `CC1CCC(CO)CC1` (stereo not given), for which the Potency result is “inactive”.

Turning to `CN1C(C)(C)CC(O)CC1(C)C`, the Potency result was “inactive”.

Take `CC(C)C[C@@H](N)C(=O)O`: the activity change, negative = cytotoxicity was 5.62% [at 15.8 µM] (inactive).

Take `CCCC(C)C(=O)OCC` (stereo not given): the Potency entry was “inactive”.

Regarding `CC[C@H]1OC(=O)[C@H](C)[C@@H](O[C@H]2C[C@@](C)(OC)[C@@H](O)[C@H](C)O2)[C@H](C)[C@@H](O[C@@H]2O[C@H](C)C[C@H](N(C)C)[C@H]2O)[C@](C)(OC)C[C@@H](C)C(=O)[C@H](C)[C@@H](O)[C@]1(C)O`, the Potency result was “inactive”.

As for `NC(=O)N[C@@H](CCC(=O)O)C(=O)O`, the Potency result is “inactive”.

With `CC12CCC(C(=O)C1=O)C2(C)C` (stereo not given), the Potency entry was “inactive”.
